Assay results: PubChem BioAssay (EPA / NIEHS)
Values joined by “and” are separate entries in the source; they are usually repeats but may differ in a detail not shown here. Equal entries are not always repeated. Inconclusive results are not listed. More than one record can exist for a structure, and the calls need not agree. Active and inactive are the calls of the source. How the source made its calls, unless noted: active means hit-call score of the fitted dose curve at least 0.9, where 1 is the maximum; inconclusive means response in the unintended direction; inactive means score below 0.9.

How the values were obtained:
[1] = read-out: solute carrier (SLCO1B1), SLCO1B1 (gene 10599); assay: LTEA_HepaRG_SLCO1B1: Life Technologies and Expression Analysis (LTEA) Assay for solute carrier (SLCO1B1) using HepaRG (AID 2283530; active means hit-call score of the fitted dose curve at least 0.9, where 1 is the maximum; inactive means score below 0.9); details: mRNA level, 48 h; actives raise or lower the signal
How it was run: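 Differentiated human HepaRG cells were exposed for 48 h in serum-free induction medium to eight half-log concentrations, top 100 uM, in 0.5% DMSO. SLCO1B1 mRNA was measured by qRT-PCR, normalized to ACTB, GAPDH and POLR2A, and fitted bidirectionally against DMSO.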

[2] = read-out: Transforming Growth Factor (TGFA), TGFA (gene 7039); assay: LTEA_HepaRG_TGFA: Life Technologies and Expression Analysis (LTEA) Assay for Transforming Growth Factor (TGFA) using HepaRG (AID 2283532; active means hit-call score of the fitted dose curve at least 0.9, where 1 is the maximum; inactive means score below 0.9); details: mRNA level, 48 h; actives raise or lower the signal
How it was run: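 Differentiated HepaRG cells exposed 48 hours in serum-free induction medium, 0.5% DMSO vehicle, 8-point half-log series from 100 uM, in duplicate. TGFA mRNA by TaqMan qRT-PCR, normalised to ACTB, GAPDH, POLR2A; bidirectional fit versus DMSO.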

[3] = read-out: Transforming Growth Factor (TGFB1), TGFB1 (gene 7040); assay: LTEA_HepaRG_TGFB1: Life Technologies and Expression Analysis (LTEA) Assay for Transforming Growth Factor (TGFB1) Transporter using HepaRG (AID 2283533; active means hit-call score of the fitted dose curve at least 0.9, where 1 is the maximum; inactive means score below 0.9); details: mRNA level, 48 h; actives raise or lower the signal
How it was run: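 Differentiated HepaRG cells exposed 48 hr in serum-free induction medium to eight half-log concentrations up to 100 uM (0.5% DMSO), duplicate; TGFB1 mRNA by TaqMan qRT-PCR normalised to ACTB, GAPDH, POLR2A; bidirectional fit against DMSO.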

TIMP1, TIMP1 (gene 7076) = assay: LTEA_HepaRG_TIMP1: Life Technologies and Expression Analysis (LTEA) Assay for TIMP1 using HepaRG (AID 2283534; active means hit-call score of the fitted dose curve at least 0.9, where 1 is the maximum; inactive means score below 0.9;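 further: TaqMan qRT-PCR signal normalized to ACTB GAPDH and POLR2A housekeeping genes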); details: mRNA level, 48 h; actives raise or lower the signal
How it was run: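 Differentiated HepaRG cells exposed 48 h in serum-free induction medium, duplicates, eight half-log concentrations from 100 uM in 0.5% DMSO. TIMP1 mRNA by qRT-PCR normalized to ACTB, GAPDH, POLR2A; bidirectional fitting against DMSO.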

[4] = read-out: Tumor necrosis factor receptor 1 (TNFRSF1A), TNFRSF1A (gene 7132); assay: LTEA_HepaRG_TNFRSF1A: Life Technologies and Expression Analysis (LTEA) Assay for Tumor necrosis factor receptor 1 (TNFRSF1A) using HepaRG (AID 2283535; active means hit-call score of the fitted dose curve at least 0.9, where 1 is the maximum; inactive means score below 0.9); details: mRNA level, 48 h; actives raise or lower the signal
How it was run: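 Differentiated HepaRG cells in serum-free induction medium, exposed 48 h in duplicate to 8 half-log concentrations up to 100 uM in 0.5% DMSO. TNFRSF1A mRNA by Fluidigm TaqMan qRT-PCR, normalized to ACTB, GAPDH, POLR2A; bidirectional fit.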

[5] = read-out: Thyroid Hormone Responsive (THRSP), THRSP (gene 7069); assay: LTEA_HepaRG_THRSP: Life Technologies and Expression Analysis (LTEA) Assay for Thyroid Hormone Responsive (THRSP) using HepaRG (AID 2283536; active means hit-call score of the fitted dose curve at least 0.9, where 1 is the maximum; inactive means score below 0.9); details: mRNA level, 48 h; actives raise or lower the signal
How it was run: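 Differentiated HepaRG cells treated 48 h in serum-free induction medium with 8 half-log concentrations up to 100 uM (0.5% DMSO), duplicates. THRSP mRNA by TaqMan qRT-PCR normalised to ACTB, GAPDH, POLR2A; bidirectional fit versus DMSO.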

[6] = read-out: Cellular tumor antigen p53 (Homo sapiens) (UniProt P04637); assay: LTEA_HepaRG_TP53: Life Technologies and Expression Analysis (LTEA) Assay for Tumor Protein P53 (TP53) using HepaRG (AID 2283537; active means hit-call score of the fitted dose curve at least 0.9, where 1 is the maximum; inactive means score below 0.9); details: mRNA level, 48 h; actives raise or lower the signal
How it was run: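 Gain or loss of TP53 mRNA signal is scored relative to 0.5% DMSO after 48 h chemical treatment of HepaRG liver cells, tested in duplicate at eight half-log concentrations up to 100 uM.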

[7] = read-out: UDP glucuronosyltransferase (UGT1A1), UGT1A1 (gene 54658); assay: LTEA_HepaRG_UGT1A1: Life Technologies and Expression Analysis (LTEA) Assay for UDP glucuronosyltransferase (UGT1A1) using HepaRG (AID 2283538; active means hit-call score of the fitted dose curve at least 0.9, where 1 is the maximum; inactive means score below 0.9); details: mRNA level, 48 h; actives raise or lower the signal
How it was run: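 Human liver HepaRG cultures receive test chemical for 48 h, up to 100 uM in 0.5% DMSO, with phenobarbital induction controls. UGT1A1 mRNA is measured by qRT-PCR and normalized to ACTB, GAPDH and POLR2A.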

[8] = read-out: UDP glucuronosyltransferase (UGT1A6), UGT1A6 (gene 54578); assay: LTEA_HepaRG_UGT1A6: Life Technologies and Expression Analysis (LTEA) Assay for UDP glucuronosyltransferase (UGT1A6) using HepaRG (AID 2283539; active means hit-call score of the fitted dose curve at least 0.9, where 1 is the maximum; inactive means score below 0.9); details: mRNA level, 48 h; actives raise or lower the signal
How it was run: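 Differentiated HepaRG cells, ~100,000/well, were exposed for 48 h in serum-free induction medium with 0.5% DMSO to 8-point half-log series topping at 100 uM, in duplicate. mRNA measured by Fluidigm TaqMan qRT-PCR, normalized to ACTB, GAPDH and POLR2A.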

[9] = read-out: X-box binding protein 1 (XBP1), XBP1 (gene 7494); assay: LTEA_HepaRG_XBP1: Life Technologies and Expression Analysis (LTEA) Assay for X-box binding protein 1 (XBP1) using HepaRG (AID 2283540; active means hit-call score of the fitted dose curve at least 0.9, where 1 is the maximum; inactive means score below 0.9); details: mRNA level, 48 h; actives raise or lower the signal
How it was run: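 Differentiated human HepaRG cells in serum-free induction medium exposed 48 h in duplicate to eight half-log concentrations up to 100 uM in 0.5% DMSO. XBP1 mRNA measured by Fluidigm TaqMan qRT-PCR, normalized to ACTB, GAPDH, POLR2A; bidirectional fitting against DMSO.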

[10] = LTEA_HepaRG_LDH_cytotoxicity: Cytotoxicity Assessment in the Life Technologies and Expression Analysis (LTEA) Assay (AID 2283563);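 on AC50: LDH activity released into spent culture medium as a marker of cell death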
How it was run: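 Differentiated HepaRG cells in serum-free induction medium, exposed 48 h in duplicate to 8 half-log concentrations up to 100 uM in 0.5% DMSO. Cytotoxicity from LDH measured in spent medium, fit relative to DMSO.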

[11] = TOX21_p53_BLA_p2_viability: Viability Assessment in the Tox21 HCT-116 p53 Agonism Beta-lactamase Assay, Phase 2 (AID 2283591);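 further: compound exposure lasted 16 h at 37 °C; actives lower the ATP signal meaning cytotoxicity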
How it was run: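 HCT116 p53-bla cells, 4000/well, dosed after 5 h plating (217-fold dilution of DMSO stocks) and incubated 16 h at 37C. Viability taken as cellular ATP by CellTiter-Glo luminescence after 30 min RT; signal loss marks cytotoxicity.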

[12] = biological target: Cellular tumor antigen p53 (Homo sapiens) (UniProt P04637); assay: TOX21_p53_BLA_p2_ratio: Tox21 HCT-116 p53 Agonism Beta-lactamase Assay, Ratio, Phase 2 (AID 2283592)
Cellular tumor antigen p53 (Homo sapiens), sequence (P04637 whole entry, looked up): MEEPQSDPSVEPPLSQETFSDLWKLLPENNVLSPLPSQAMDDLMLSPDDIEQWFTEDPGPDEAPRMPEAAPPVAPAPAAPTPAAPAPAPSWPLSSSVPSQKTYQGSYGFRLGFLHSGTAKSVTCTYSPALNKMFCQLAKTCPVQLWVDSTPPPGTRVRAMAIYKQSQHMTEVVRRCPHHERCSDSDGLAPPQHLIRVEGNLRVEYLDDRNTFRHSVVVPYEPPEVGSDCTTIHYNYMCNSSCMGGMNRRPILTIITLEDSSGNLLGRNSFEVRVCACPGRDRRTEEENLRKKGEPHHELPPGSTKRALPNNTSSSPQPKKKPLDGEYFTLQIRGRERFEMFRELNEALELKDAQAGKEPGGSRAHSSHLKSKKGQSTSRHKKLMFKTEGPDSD
How it was run: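 HCT-116 cells with p53-responsive beta-lactamase reporter, 4000 cells/well, preincubated 5 h, then compound in DMSO (217-fold dilution) for 16 h at 37C. CCF4-AM substrate 2 h at room temperature; 460/530 nm emission ratio fitted upward versus DMSO.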

[13] = TOX21_p53_BLA_p3_viability: Viability Assessment in the Tox21 HCT-116 p53 Agonism Beta-lactamase Assay, Phase 3 (AID 2283593);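 further: cells exposed to compound for 16 h before reading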
How it was run: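 HCT116 cells, 4000/well, dosed 5 h after plating by pin transfer (217-fold dilution from DMSO stock) and incubated 16 h at 37C, 5% CO2. Viability read as ATP luminescence with CellTiter-Glo after 30 min at room temperature.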

[14] = biological target: Cellular tumor antigen p53 (Homo sapiens) (UniProt P04637); assay: TOX21_p53_BLA_p3_ratio: Tox21 HCT-116 p53 Agonism Beta-lactamase Assay, Ratio, Phase 3 (AID 2283596)
How it was run: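 HCT116 p53-bla cells (4000/well) given compound in DMSO (217-fold dilution) after 5 h, incubated 16 h at 37C. CCF4-AM substrate 2 h at room temperature; 460/530 nm emission ratio, gain fitted against DMSO.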

[15] = TOX21_p53_BLA_p4_viability: Viability Assessment in the Tox21 HCT-116 p53 Agonism Beta-lactamase Assay, Phase 4 (AID 2283597);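 further: hits lower the luminescence signal meaning cytotoxicity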
How it was run: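 HCT-116 p53-bla cells, 4000/well, dosed after 5 h attachment and incubated 16 h at 37 °C, 5% CO2. Viability from CellTiter-Glo ATP luminescence after 30 min at room temperature, taken after the beta-lactamase read; loss of signal indicates cytotoxicity.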

[16] = TOX21_p53_BLA_p5_viability: Viability Assessment in the Tox21 HCT-116 p53 Agonism Beta-lactamase Assay, Phase 5 (AID 2283600)
How it was run: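 HCT-116 p53 beta-lactamase reporter cells, 4000/well, were exposed to compound (pin transfer, 217-fold dilution) for 16 hours at 37C. Cellular ATP was read by CellTiter-Glo luminescence after 30 min at room temperature.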

[17] = biological target: Cellular tumor antigen p53 (Homo sapiens) (UniProt P04637); assay: TOX21_p53_BLA_p4_ratio: Tox21 HCT-116 p53 Agonism Beta-lactamase Assay, Ratio, Phase 4 (AID 2283601)
How it was run: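 HCT-116 p53 beta-lactamase reporter cells (4000/well) preincubated 5 h, then compound (217-fold dilution of DMSO stock) for 16 h at 37C. CCF4-AM substrate added 2 h at room temperature; 460/530 nm emission ratio fitted upward versus DMSO.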

[18] = ATG_XTT_Cytotoxicity: Cytotoxicity Assessment in the Attagene TRANS-FACTORIAL HepG2 Assay (AID 2283584);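 on AC50: XTT signal for cell number as viability in transfected HepG2 cells; cells exposed to compound for 24 h before reading; active means loss of viability signal versus DMSO baseline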
How it was run: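 HepG2 cells transiently transfected with GAL4-UAS multiple reporter units, dosed 24 h; cytotoxicity read by XTT as loss of signal versus DMSO baseline.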

Measured: AC50

OCCOc1ccccc1
not listed: [18]
inactive: all other assays above

CCOCN(C(=O)CCl)c1c(C)cccc1CC
active: [1] 81.3 µM | [5] 9.92 µM | [10] 76 µM
not listed: [11] | [13] | [16]
inactive: all other assays above

O=S(=O)(O)C(F)(F)C(F)(F)C(F)(F)C(F)(F)C(F)(F)C(F)(F)C(F)(F)C(F)(F)F
active: [1] 93.1 µM and 79 µM and 77.6 µM | [2] 50 µM and 16.7 µM and 48 µM | [3] 48 µM | [5] 34.2 µM and 45.8 µM and 60 µM | [6] 50 µM and 48 µM | [7] 12.9 µM and 11.5 µM and 11.9 µM | [8] 89.2 µM and 47 µM | [10] 75.8 µM and 79.2 µM and 75.4 µM | [18] 151 µM and 157 µM | [11] 46.1 µM | [13] 61.4 µM | [15] 64.6 µM and 48.8 µM and 59.3 µM | [17] 82.4 µM and 82.8 µM
inactive: [1] | [3] | TIMP1, TIMP1 (gene 7076) | [4] | [5] | [8] | [9] | [10] | [18] | [11] | [12] | [13] | [14] | [16] | [17]
